# HP1b binding inh: HP1-beta chromodomain-methylated histone interaction inhibition; P83916; hit rate 0.56% among 390,000; AID 540317; AlphaScreen HP1-beta / biotin-H3K9me3 peptide binding; Potency, µM (highest dose often 114 µM), without a hit: at the top dose activity change, negative = inhibition, hits mostly inhibitors; also: nearly all actives have a fitted effect of over 70% in size
# Target sequence (P83916 whole entry, looked up): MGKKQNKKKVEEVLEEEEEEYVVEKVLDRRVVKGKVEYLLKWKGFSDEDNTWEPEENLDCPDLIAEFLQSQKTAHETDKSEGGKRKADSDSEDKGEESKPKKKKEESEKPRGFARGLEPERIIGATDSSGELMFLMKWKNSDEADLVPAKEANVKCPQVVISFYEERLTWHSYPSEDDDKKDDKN
#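 HP1-beta protein (50 nM final) preincubated 30 min at room temperature with biotinylated H3(1-18)K9me3 peptide (50 nM) in PBS pH 7.4, 0.01% Tween-20, then compound added for 30 min. AlphaScreen streptavidin donor/nickel chelate acceptor beads (10 ug/mL final), 30 min dark, luminescence read.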
# G9a block: blocks human histone lysine methyltransferase G9a. AID 504332. G9a H3K9 monomethylation, AlphaScreen, 2 h. Potency, µM (top dose mostly 102 µM), for inactives: at the top dose activity, negative = inhibition, hits mostly inhibitors. hit rate 8.8% among 350,000. Q96KQ7; also: % is scaled to controls: 0 for no effect and ±100 for the full control effect; nearly all actives have a fitted effect of over 75% in size
# Target sequence (Q96KQ7 913-1193 limits assumed): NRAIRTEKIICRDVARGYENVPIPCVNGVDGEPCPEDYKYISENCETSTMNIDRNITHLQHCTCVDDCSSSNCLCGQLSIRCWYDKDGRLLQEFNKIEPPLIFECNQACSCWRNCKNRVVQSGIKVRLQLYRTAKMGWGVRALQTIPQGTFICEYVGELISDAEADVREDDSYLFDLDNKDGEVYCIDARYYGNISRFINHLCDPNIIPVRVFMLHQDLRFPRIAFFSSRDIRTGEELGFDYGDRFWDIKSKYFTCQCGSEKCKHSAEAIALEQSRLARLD
#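 Compounds were preincubated with 20 nM G9a for 15 min, after which biotinylated H3K9 peptide (500 nM) and SAM (20 uM) started a 2 h room-temperature reaction. Monomethylated product was quantified by antibody-based AlphaScreen chemiluminescence.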
# ALOX12 inh: ALOX12 (human) lipoxygenase inhibition | P18054 | purified 12hLO, xylenol orange hydroperoxide absorbance | Potency, µM (highest dose often 108 µM), inactives show at the top dose activity change, negative = inhibition, most hits filed as inhibitors | hit rate 1.1% among 580,000 | AID 1671190; also: % is scaled to controls: 0 for no effect and ±100 for the full control effect
#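 Hydroperoxide product was detected by ferrous iron/xylenol orange as the 573 to 405 nm absorbance ratio. Arachidonic acid at 40 uM (final) was turned over for 30 min at room temperature by 150 nM human 12hLO, pH 7.0 Hepes buffer, after 15 min compound preincubation.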
# Sfp PPTase inh: blocks B. subtilis Sfp PPTase activity. Biochemical Sfp PPTase activity, qHTS. hit rate 3.5% among 310,000. Potency, µM, for inactives: largest response in the series, negative = inhibition, most hits filed as inhibitors;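 also: the enzyme is Sfp with the accession as filed and its product quenches rhodamine fluorescence; 0% = enzyme reaction without inhibitor and -100% = no enzyme wells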
#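 Fluorescence-quenching assay with 15 nM Sfp, 5 uM rhodamine-CoA and 12.5 uM BHQ-2-labelled ybbR peptide in pH 7.6 Hepes/MgCl2 buffer. Enzyme was pre-incubated with compound for 15 min at room temperature. Rate was taken from the 30-min fluorescence change (525/598 nm).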
# JMJD2A Tudor: inhibitors of human JMJD2A Tudor domain | O75164 | AlphaScreen JMJD2A-Tudor / H3K4me3 peptide binding | Potency, µM (top dose mostly 114 µM), without a hit: at the top dose activity change, negative = inhibition, actives largely listed as inhibitors | hit rate 4.4% among 390,000 | AID 504339; also: % is scaled to controls: 0 for no effect and ±100 for the full control effect; nearly all actives have a fitted effect of over 50% in size
# BAZ2B block: BAZ2B (human) inhibition; AlphaScreen BAZ2B-H3K14Ac peptide displacement; Potency, µM (doses to about 114 µM), without a hit: at the top dose activity change, negative = inhibition, actives largely listed as inhibitors; AID 504333; hit rate 4.4% among 360,000; Q9UIF8; also: % is scaled to controls: 0 for no effect and ±100 for the full control effect; nearly all actives have a fitted effect of over 60% in size
#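 Complex of BAZ2B and biotin-H3K14Ac (50 nM apiece) forms over 30 min at RT, then faces library compounds up to 110 uM for another 30 min; AlphaScreen beads added, 20 min dark incubation, luminescence read.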
# * marks the source's active call; other numbers are inactive results; ? = inconclusive; . = no result shown; ! = not active in a repeat; [ ] = another dose, or the depositor's remark. Rows were chosen to be rich in hits. Some 8.7% of all compounds tested hit in one or more screens of this group. Calls follow the shape of the dose curve; as a rule, active = well fitted curve in the direction sought with a large enough effect; inconclusive = small, poorly fitted or top-dose-only effect, or another doubt; inactive = no such curve, though single readings can be large; an effect the other way counts as inactive or inconclusive. Potency is read from the fitted curve at half-maximal effect.
SMILES,HP1b binding inh,G9a block,ALOX12 inh,Sfp PPTase inh,JMJD2A Tudor,BAZ2B block
O=C1NC(=S)S/C1=C\c1ccc(SCc2ccccc2)o1,?,?,13µM*,?,25µM*,50µM*
CC1(C)OC2OC(C(=O)Oc3ccc(Cl)cc3)C3OC(C)(C)OC3C2O1 (stereo unspecified),.,.,-2%,.,.,.
COc1ccc(NS(=O)(=O)c2cccs2)cn1,44%,3%,-9%,5%,-4%,-10%
O=C(Nc1nnc(S(=O)(=O)N2CCCCCC2)s1)c1ccc(Br)cc1,?,14µM*!,-3%,11%,?,-39%
CCC(CC)N1CCN(CC2CC=CCC2)CC1 (stereo unspecified),?,10µM*,-24%,?,1.8µM*,.
CN(C)c1ccc(CN2CC[C@H](c3nc4c(C(N)=O)cccc4[nH]3)C2)cc1,.,.,20%[176 µM],.,.,.
CC(=O)c1ccc(OCCCC(=O)n2nnc3ccccc32)cc1,-15%,-12%[59 µM],0%[57.4 µM],-5%,79µM*,-1%
O=C(CC1CCCC1)OCC(=O)c1ccc(Cl)cc1,.,.,-26%,.,.,.
O=C(c1cccc(S(=O)(=O)N2CCN(c3ccccc3)CC2)c1)N1CCCCCCC1,9%,14%[0.501 µM],2%,.,-31%,-9%
CCN(CC)S(=O)(=O)c1ccc(NC(=O)COC(=O)c2nn(C)c(=O)c3ccccc23)cc1,.,.,-6%,.,.,.
O=C(CN1C(=O)CSc2ccc(S(=O)(=O)N3CCCC3)cc21)NCc1ccc(Cl)cc1,13%,4%[59 µM],0%,.,-17%,-15%
COc1ccc(Nc2cnc3ccc(-c4ccccc4)nn23)cn1,.,.,46%[176 µM],.,.,.
CC1=CC(C)(C)Nc2cc(C)c(C)cc21,?,32µM*,?,?,50µM*,50µM*
O=C(CSc1nnc(-c2ccccc2)c(-c2ccccc2)n1)Nc1ncc(Cl)cc1Cl,9%,14µM*,-24%,-26%,-13%,?
COc1ccc(OC)c(NC(=O)c2c(NCc3cccs3)sc3c2CCCCC3)c1,-1%,11µM*,?,.,?,22µM*
CCCCC(=O)Nc1cccc(NC(=O)CC)c1,27%,-17%[12.7 µM],0%,-1%,-13%,-19%
CCOC(=O)c1cc(-c2ccccc2)sc1NC(=O)c1ccc(OC)c(OC)c1,?,3.5µM*,11µM*,32µM*,?,9%
O=C(OCc1noc(-c2ccco2)n1)c1cc(Br)c[nH]1,.,.,25µM*,.,.,.
CCOC(=O)C1=C(C)Nc2nc(SCc3ccccc3)nn2C1c1cccs1 (stereo unspecified),.,.,11%,.,.,.
COCCCNC1=C(C#N)C(=O)NC(c2cccc([N+](=O)[O-])c2)S1 (stereo unspecified),.,.,-18%,.,.,.
Cc1nc(CNC(=O)NCC(C)N2CCCCC2C)cs1 (stereo unspecified),.,.,54%,.,.,.
COc1ccc(OC)c(-c2cc(C3CCN(c4ncccc4[N+](=O)[O-])CC3)[nH]n2)c1,?,35µM*,0%,0%,25µM*,13µM*
O=C1c2ccccc2C(Nc2ccc3c(c2)OCCO3)N1Cc1ccccc1 (stereo unspecified),?,45µM*,.,1%,40µM*,40µM*
O=C(c1[nH]ncc1[N+](=O)[O-])N1CCOCC1,18%,55%,?,-14%,-6%,-1%
CC1CC(C)(C)NC(=S)N1CCC(=O)N1CCc2ccccc2C1 (stereo unspecified),-10%,?,40µM*,-20%,-4%,-23%
SMILES,HP1b binding inh,G9a block,ALOX12 inh,Sfp PPTase inh,JMJD2A Tudor,BAZ2B block
CCCCC(=O)Nc1ccc2c(c1)nc1n2CCOC1,-11%,10%,0%,10%,79µM*,7%
N[C@H](C(=O)O)C1[C@H](C(=O)O)[C@H]1C(=O)O (stereo partly specified),.,.,?,-22%,.,.
COC(=O)CNC(=S)NC(=O)c1ccc(C(C)(C)C)cc1,22%,18µM*,?,-12%,-32%,-23%
Cc1c2oc3c(C)ccc(C(=O)N[C@@H]4C(=O)N[C@H](C(C)C)C(=O)N5CCC[C@H]5C(=O)N(C)CC(=O)N(C)[C@@H](C(C)C)C(=O)O[C@@H]4C)c3nc-2c(C(=O)N[C@@H]2C(=O)N[C@H](C(C)C)C(=O)N3CCC[C@H]3C(=O)N(C)CC(=O)N(C)[C@@H](C(C)C)C(=O)O[C@@H]2C)c(N)c1=O,.,11µM*,-3%[22.9 µM],-5%,.,.
CS(=O)(=O)N1CCOc2ccc(CCC(=O)N3CCC(C(N)=O)CC3)cc2C1,.,.,48%,.,.,.
CC(C)Cn1cnc2c(c(-c3ccccc3)c(-c3ccccc3)n2Cc2ccco2)c1=N,-16%,?,-89%,-22%,?,?
O=C(C1=C(O)C(=O)N(CCc2ccccc2)C1c1cccnc1)c1ccco1 (stereo unspecified),21%,?,?,-5%,-18%,?
O=C(NCCCn1ccnc1)Nc1ccc(Cl)cc1,2%,1%,13%,-11%,-22%,-35%
O=C(NCCc1ccccc1)N1CCCC(c2nc(CCOCC3CC3)no2)C1 (stereo unspecified),.,.,16%,.,.,.
Cc1cccc2nc(-c3ccccn3)c(Nc3ccc(F)cc3)n12,19%,-3%[59 µM],-11%,.,45µM*,16µM*
CS(=O)(=O)N(CC(=O)NCc1ccco1)c1ccc(OCc2ccccc2)cc1,?,.,-5%,?,?,71µM*
CC(C)c1cc(O)c(-c2ccccc2)c(=O)n1-c1ccc(Cl)cc1,1%,8%[59 µM],250%,20%,-10%,1%
COc1ccc(-n2c(=S)[nH]c3ccccc3c2=S)cc1,39%,28%[2.33 µM],-2%,12%,-18%,5%
COc1ccc(/C=C2\C(=O)ON=C2c2ccccc2)cc1OC,46%,?,7.1µM*,22µM*,-11%,2%
Cc1[nH]c2ccccc2c1C(=O)COC(=O)c1ccccc1O,15%,.,?,.,-1%,.
COC(=O)c1sc(NC(=S)NC(=O)c2ccccc2)nc1C,16%,9%[59 µM],14%,-5%,-10%,0%
O=C(NC(=S)Nc1ccccc1N1CCOCC1)c1ccc(-c2cccc(Cl)c2)o1,4%,22%[59 µM],40µM*,-2%,-29%,-8%
Cc1cccc(N(CC(=O)NCCSCc2ccco2)S(=O)(=O)c2ccccc2)c1,9%,17%[12.7 µM],0%,56µM*,?,?
